Compounds without any hit were thinned out: in the full panel of roughly 83,000, 20% have a hit.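 Percent growth is the endpoint: 0 to 100 indicates growth inhibition (40 means 60% inhibition), 0 means no net growth, and negative values indicate cell death.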 The source made the active and inactive calls. The calls were made as follows: active = growth percent below 10; inactive = the rest.
Experiments:
Assay in all cases: NCI-60 one-dose screen, 48 h (100 = growth as untreated, 0 = no growth, -100 = all killed)
Conditions in all cases: 10 µM unless noted
HCT-15 colon = tested on: HCT-15 colon
HT29 colon = tested on: HT29 colon
SNB-75 CNS = tested on: SNB-75 CNS
SNB-19 CNS = tested on: SNB-19 CNS
U251 CNS = tested on: U251 CNS
PC-3 prostate = tested on: PC-3 prostate
SK-MEL-5 melanoma = tested on: SK-MEL-5 melanoma
UACC-62 melanoma = tested on: UACC-62 melanoma
LOX IMVI melanoma = tested on: LOX IMVI melanoma
SK-MEL-28 melanoma = tested on: SK-MEL-28 melanoma
EKVX NSCLC = tested on: EKVX NSCLC
SN12C renal = tested on: SN12C renal
UO-31 renal = tested on: UO-31 renal
TK-10 renal = tested on: TK-10 renal
ACHN renal = tested on: ACHN renal
CAKI-1 renal = tested on: CAKI-1 renal
A498 renal = tested on: A498 renal
CCRF-CEM leukemia = tested on: CCRF-CEM leukemia
MOLT-4 leukemia = tested on: MOLT-4 leukemia
SK-MEL-2 melanoma = tested on: SK-MEL-2 melanoma

Measured: growth

C=C(C=O)[C@@H]1CC=C(C=O)CC1
active: HCT-15 colon -12% | U251 CNS -8.31% | SK-MEL-5 melanoma -41.1% | UACC-62 melanoma -21.6% | LOX IMVI melanoma -0.188% | SK-MEL-28 melanoma -43.3% | EKVX NSCLC 2.06% | SN12C renal -14.1% | UO-31 renal -41.7% | TK-10 renal -42.2% | ACHN renal -54.9% | CAKI-1 renal -31.7% | CCRF-CEM leukemia -52.7% | MOLT-4 leukemia -40.8%
inactive: HT29 colon 13.2% | SNB-75 CNS 32.9% | SNB-19 CNS 55% | PC-3 prostate 15.3% | A498 renal 81.7%

COC(=O)CCCNC(=O)C(=O)c1c(O)c(O)c(C(C)C)c2cc(C)c(-c3c(C)cc4c(C(C)C)c(O)c(O)c(C(=O)C(=O)NCCCC(=O)OC)c4c3O)c(O)c12
inactive: SNB-75 CNS 49.6% | SNB-19 CNS 22.5% | PC-3 prostate 21.4% | SK-MEL-28 melanoma 23.5% | SN12C renal 16.6% | CAKI-1 renal 32.7% | CCRF-CEM leukemia 16.1%
active: HCT-15 colon 1.55% | HT29 colon -22.9% | U251 CNS -62.4% | SK-MEL-5 melanoma -68.8% | UACC-62 melanoma -35.6% | LOX IMVI melanoma -85.6% | EKVX NSCLC 2.47% | UO-31 renal -5.61% | TK-10 renal 7.48% | ACHN renal 3.45% | A498 renal -7.28% | MOLT-4 leukemia 8.94%

CC(C)c1ccc(C(=O)OC(=O)c2ccc(C(C)C)cc2)cc1
inactive: HCT-15 colon 95.1% | HT29 colon 112% | SNB-75 CNS 88.6% | SNB-19 CNS 107% | U251 CNS 91.2% | PC-3 prostate 86.8% | SK-MEL-5 melanoma 116% | UACC-62 melanoma 99.4% | LOX IMVI melanoma 91.5% | SK-MEL-28 melanoma 115% | SK-MEL-2 melanoma 92.4% | UO-31 renal 83.9% | TK-10 renal 98.2% | ACHN renal 96% | CAKI-1 renal 67.7% | CCRF-CEM leukemia 66.8% | MOLT-4 leukemia 66.2%

CNC(=O)c1c(NC(=O)c2ccc(C(C)(C)C)cc2)sc2c1CCC(=O)C2
active: HCT-15 colon -20.5% | HT29 colon 3.63% | SNB-75 CNS -27.8% | U251 CNS 4.12% | PC-3 prostate -0.67% | SK-MEL-5 melanoma -83.1% | UACC-62 melanoma 0.579% | LOX IMVI melanoma 8.5% | SN12C renal 7.81% | UO-31 renal -95.5% | ACHN renal -45.9% | CAKI-1 renal -14.3% | CCRF-CEM leukemia 1.79% | MOLT-4 leukemia 2.3%
inactive: SNB-19 CNS 17.7% | SK-MEL-28 melanoma 12.2% | EKVX NSCLC 14.6% | TK-10 renal 40% | A498 renal 12.6%

c1ccc2c(c1)ncn2-c1nc2ccccc2n2c1nc1ccccc12
inactive: HCT-15 colon 43.1% | HT29 colon 40.9% | SNB-75 CNS 81.3% | SNB-19 CNS 86.8% | U251 CNS 87.6% | PC-3 prostate 72.4% | SK-MEL-5 melanoma 55.8% | UACC-62 melanoma 77.3% | LOX IMVI melanoma 79.1% | SK-MEL-28 melanoma 107% | SK-MEL-2 melanoma 104% | UO-31 renal 48% | TK-10 renal 79.6% | ACHN renal 63.1% | CAKI-1 renal 62.3% | A498 renal 82.4% | CCRF-CEM leukemia 80.6% | MOLT-4 leukemia 80.3%

COc1ccc2cc(-c3ccc(C(=O)NN)c(C)n3)ccc2c1
inactive: HCT-15 colon 99% | HT29 colon 95% | SNB-75 CNS 109% | SNB-19 CNS 96.6% | U251 CNS 98.9% | PC-3 prostate 93.3% | SK-MEL-5 melanoma 102% | UACC-62 melanoma 82.1% | LOX IMVI melanoma 88.2% | SK-MEL-28 melanoma 93.7% | EKVX NSCLC 99.5% | SN12C renal 96.6% | UO-31 renal 83.5% | TK-10 renal 95.6% | ACHN renal 103% | CAKI-1 renal 103% | A498 renal 90.7% | CCRF-CEM leukemia 91.3% | MOLT-4 leukemia 74%

COc1ccccc1NC(=O)Nc1ccc(-c2nc3ccccc3o2)cc1
inactive: HCT-15 colon 96.9% | HT29 colon 132% | SNB-75 CNS 109% | SNB-19 CNS 94.8% | U251 CNS 93.6% | PC-3 prostate 95.6% | SK-MEL-5 melanoma 92.6% | UACC-62 melanoma 98.7% | LOX IMVI melanoma 97.9% | SK-MEL-28 melanoma 111% | SK-MEL-2 melanoma 130% | SN12C renal 98.7% | UO-31 renal 94.5% | TK-10 renal 118% | ACHN renal 95.4% | CAKI-1 renal 103% | CCRF-CEM leukemia 101% | MOLT-4 leukemia 75.1%

O=C(O)C1C[C@](O)(c2ccc(F)cc2)[C@@H](c2ccc(F)cc2)O1 (stereo partly specified)
inactive: HCT-15 colon 131% | HT29 colon 120% | SNB-75 CNS 114% | SNB-19 CNS 97.5% | U251 CNS 110% | PC-3 prostate 85.9% | SK-MEL-5 melanoma 129% | UACC-62 melanoma 108% | LOX IMVI melanoma 111% | SK-MEL-28 melanoma 129% | SK-MEL-2 melanoma 102% | SN12C renal 116% | UO-31 renal 78.5% | ACHN renal 116% | CAKI-1 renal 40.5% | A498 renal 156% | CCRF-CEM leukemia 82.4% | MOLT-4 leukemia 97.2%

Cc1cc(-c2ccc(N(C)C)cc2)c2sc(=O)[nH]c2n1
inactive: HCT-15 colon 29.4% | HT29 colon 70% | SNB-75 CNS 53.2% | SNB-19 CNS 55.7% | U251 CNS 50.2% | PC-3 prostate 80.8% | SK-MEL-5 melanoma 33.3% | UACC-62 melanoma 42.5% | LOX IMVI melanoma 51.6% | SK-MEL-28 melanoma 69% | SK-MEL-2 melanoma 56% | SN12C renal 76.7% | UO-31 renal 55.3% | TK-10 renal 97.7% | ACHN renal 83.2% | CAKI-1 renal 46.9% | CCRF-CEM leukemia 60% | MOLT-4 leukemia 63.2%

O=C1Nc2ccccc2SC1c1ccccc1Cl (stereo unspecified)
inactive: HCT-15 colon 110% | HT29 colon 46% | SNB-75 CNS 34.5% | SNB-19 CNS 111% | U251 CNS 112% | PC-3 prostate 92.8% | SK-MEL-5 melanoma 106% | UACC-62 melanoma 101% | LOX IMVI melanoma 107% | SK-MEL-28 melanoma 104% | EKVX NSCLC 95.2% | SN12C renal 108% | UO-31 renal 103% | TK-10 renal 88.7% | ACHN renal 115% | CAKI-1 renal 71.9% | A498 renal 96.3% | CCRF-CEM leukemia 83.9% | MOLT-4 leukemia 86.4%

COc1ccc(NC(=O)c2cccc(-c3cc(=O)c4c(O)c(OC)c(OC)cc4o3)c2)cc1
inactive: HCT-15 colon 107% | HT29 colon 87.7% | SNB-19 CNS 61.6% | U251 CNS 73.2% | PC-3 prostate 86.2% | SK-MEL-5 melanoma 91.4% | UACC-62 melanoma 81.1% | LOX IMVI melanoma 79.7% | SK-MEL-28 melanoma 104% | SK-MEL-2 melanoma 83.4% | UO-31 renal 93.4% | TK-10 renal 105% | ACHN renal 83.6% | CAKI-1 renal 93.6% | A498 renal 83.8% | CCRF-CEM leukemia 84% | MOLT-4 leukemia 103%
active: SNB-75 CNS -5.24%

Cc1cnc(Nc2ccc(N3CCN(C)CC3)cc2)nc1Nc1ccc(Cl)c(NS(=O)(=O)C(C)(C)C)c1
active: HCT-15 colon 4.29% | HT29 colon -31.1% | SNB-75 CNS -36.8% | SK-MEL-5 melanoma -8.43% | LOX IMVI melanoma -84.4% | UO-31 renal -20.7% | TK-10 renal 0.435% | ACHN renal -4.72% | A498 renal -85.4% | MOLT-4 leukemia 10%
inactive: SNB-19 CNS 53.1% | U251 CNS 24.2% | PC-3 prostate 39.4% | UACC-62 melanoma 16.1% | SK-MEL-28 melanoma 35.2% | EKVX NSCLC 32.5% | SN12C renal 34% | CAKI-1 renal 25% | CCRF-CEM leukemia 34.2%

CN1CCN(CCCOc2ccc3nc(Nc4cc(Cl)cc(Cl)c4)ccc3c2)CC1
active: HCT-15 colon -87.6% | HT29 colon -94.4% | SNB-75 CNS -94.5% | SNB-19 CNS -76.2% | U251 CNS -87.5% | PC-3 prostate -57.8% | SK-MEL-5 melanoma -94.9% | UACC-62 melanoma -81.5% | LOX IMVI melanoma -94.4% | SK-MEL-28 melanoma -87.2% | EKVX NSCLC -21.5% | SN12C renal -17.7% | UO-31 renal -87.6% | TK-10 renal -79.7% | ACHN renal -98.8% | CAKI-1 renal -32.6% | A498 renal -18.6% | CCRF-CEM leukemia -52.5% | MOLT-4 leukemia -67.8%

O=C1NCC(=O)N(Cc2ccco2)[C@H]1Cc1ccccc1
inactive: HCT-15 colon 98.4% | HT29 colon 103% | SNB-75 CNS 94.5% | SNB-19 CNS 94.5% | U251 CNS 88.6% | PC-3 prostate 91% | SK-MEL-5 melanoma 102% | UACC-62 melanoma 96.6% | LOX IMVI melanoma 95.6% | SK-MEL-28 melanoma 107% | EKVX NSCLC 89.2% | SN12C renal 98.1% | UO-31 renal 99.8% | TK-10 renal 85.5% | ACHN renal 105% | CAKI-1 renal 97.4% | A498 renal 52.9% | CCRF-CEM leukemia 103% | MOLT-4 leukemia 102%

O=[N+]([O-])c1ccc(-c2cc3c(Nc4ccc(Sc5nc6ccccc6s5)c(Cl)c4)ncnc3s2)cc1
inactive: HCT-15 colon 23.7% | HT29 colon 13.9% | SNB-75 CNS 83.9% | SNB-19 CNS 23.7% | U251 CNS 23% | PC-3 prostate 28.3% | SK-MEL-5 melanoma 59.1% | UACC-62 melanoma 54.9% | LOX IMVI melanoma 29.6% | SK-MEL-28 melanoma 75.2% | SK-MEL-2 melanoma 46.7% | SN12C renal 28.6% | UO-31 renal 43.4% | TK-10 renal 48.2% | ACHN renal 34.4% | CCRF-CEM leukemia 34.6% | MOLT-4 leukemia 23.7%
active: A498 renal -0.884%

COc1cc(/C=C2\C=C(c3ccccc3)N(CCc3ccccc3)C2=O)cc(OC)c1OC
inactive: HCT-15 colon 94.1% | HT29 colon 74.8% | SNB-19 CNS 65.4% | U251 CNS 52.5% | PC-3 prostate 76.2% | SK-MEL-5 melanoma 57.7% | UACC-62 melanoma 56.1% | LOX IMVI melanoma 58.2% | SK-MEL-28 melanoma 84.1% | EKVX NSCLC 69.2% | SN12C renal 82% | UO-31 renal 69.2% | TK-10 renal 81.9% | ACHN renal 30.9% | CAKI-1 renal 80.1% | A498 renal 34.2% | CCRF-CEM leukemia 100% | MOLT-4 leukemia 94.8%
active: SNB-75 CNS -6.74%

Reference: PubChem BioAssay (NCI)
